Bioassay records deposited in PubChem by National Center for Advancing Translational Sciences (NCATS).
This is a sample that favours compounds with a hit; in the whole collection about 2.9% have one here.
Integrin act MD: activators of alpha7 integrin expression for muscular dystrophy. alpha7betagal myoblasts, beta-gal FDG fluorescence, 48 h. Potency, µM (series often up to 38.3 µM), without a hit: at the top dose activation, hits mostly activators. AID 624291. actives 0.064% (n = 350,000); active = well fitted activation curve with a large enough effect; inconclusive = small, poorly fitted or top-dose-only effect; inactive = no such curve, though single readings can be large or run the other way;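 note: potency is the fitted concentration of half-maximal effect; 100% = response of the positive control SU9516; nearly all actives have a fitted effect of over 60% in size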
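alpha7betagal+/- myoblasts (passage 13, 250/well) treated 48 h at 37C with compounds at 1:260 dilution of DMSO stock. Lysed, then beta-galactosidase activity read as FDG fluorescence (ex 480/em 540) after 30 min, with pre-read for autofluorescence.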
DRD3 agonist: D3 dopamine receptor (human) agonism | P35462 | D3R DiscoveRx beta-arrestin cells, luminescence, 90 min | max activation, % | actives 0.58% (n = 410,000); in the data active = max activation above about 30%; note: 0% is about no effect
Target sequence (P35462 whole entry, looked up): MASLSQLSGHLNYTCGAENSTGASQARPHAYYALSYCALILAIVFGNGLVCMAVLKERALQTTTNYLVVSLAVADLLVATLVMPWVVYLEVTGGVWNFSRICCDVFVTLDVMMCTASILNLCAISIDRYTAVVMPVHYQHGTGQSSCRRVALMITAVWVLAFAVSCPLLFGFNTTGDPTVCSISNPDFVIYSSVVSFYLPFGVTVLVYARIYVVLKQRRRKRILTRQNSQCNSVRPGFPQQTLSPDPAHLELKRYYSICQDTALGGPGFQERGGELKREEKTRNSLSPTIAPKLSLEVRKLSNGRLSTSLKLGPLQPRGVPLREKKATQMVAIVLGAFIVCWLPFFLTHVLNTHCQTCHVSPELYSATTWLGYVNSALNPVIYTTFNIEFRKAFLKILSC
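Agonist mode: compounds and dopamine controls were applied to plated cells for 90 min at 37 degrees C after an overnight attachment at 1500 cells/well. Luminescent read-out followed 30 - 60 minutes at room temperature with DiscoveRx detection reagent.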
D3 antag: D3 dopamine receptor (human) antagonism; actives 2.5% (n = 360,000); max response, negative = inhibition, %; D3R cells, DiscoveRx beta-arrestin luminescence, antagonist mode; stronger effect = lower value; P35462; in the data active = max response below about -50%; inconclusive = no clear call, values can overlap the other calls; note: % is set by controls: 0 for no effect and ±100 for the full control effect
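Cells plated overnight at 1500 cells/well, then exposed to library compounds with dopamine controls for 90 minutes at 37 degrees C. DiscoveRx reagent added for 30–60 minutes at room temperature; luminescence read, quantitative HTS format.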
Active calls of the source: *; ? = inconclusive; / = not tested or not shown; ! = a repeat was not active; [ ] = remark or other dose.

SMILES	Integrin act MD	DRD3 agonist	D3 antag
C[N+]1(C)C2CC[C@H]1CC(OC(=O)C(CO)c1ccccc1)C2 (stereo partly drawn)	/	-6.4	-67.0*
O=C1NCN(c2ccccc2)C12CCN(CC1COc3ccccc3O1)CC2 (stereo not drawn)	/	-24.1	/
COc1ccc(CN2CCN(C(=O)COc3ccc4ccccc4c3)CC2)c(OC)c1	0.0%	-3.5	-17.5
NC(=O)c1c(Br)n(C2OC(CO)C(O)C2O)c2ncnc(N)c12 (stereo not drawn)	-43.8%	6.7	-4.2
CN1C(=O)/C(=C/c2ccc(N3CCCCCC3)o2)C(=O)NC1=S	-61.0%	2.3	-55.9*
O=C(N/N=C/c1c(O)n(CCC2=CCCCC2)c(=O)[nH]c1=O)c1ccccc1	21.1%	-5.3	-68.2*
CNc1ccc2nc3ccccc3[n+](C)c2c1	-15.1%	-11.4	-58.5*
COc1cccc(C(=O)C2CCCN(C3CCOCC3)C2)c1 (stereo not drawn)	5.0%	1.2	-9.2
CCCCCN1C(=O)c2cc(OC)ccc2[C@@]2(C(=O)OCC)Cc3cc(OC)ccc3[C@@H]12	/	-4.6	-2.3
COc1cccc(C(=O)C2CCCN(Cc3ccccn3)C2)c1 (stereo not drawn)	-18.9%	-8.9	-22.0
c1ccc(C(OCCN2CCN(c3ncccn3)CC2)c2ccccc2)cc1	22.1%	-11.7	-116.0*
COc1cc2c(cc1OC)C(C1c3cc4c(cc3CCN1C)OCO4)OC2=O (stereo not drawn)	0.5%	-5.8	-11.1
C=C1C(=O)O[C@H]2C[C@@H](C)[C@@H]3C=CC(=O)[C@@]3(C)C[C@H]12	-40.7%	-2.7	-66.0*
CCC(=O)Nc1ccc(N2CCN(CC)CC2)c(Cl)c1	-7.7%	-6.7	-11.5
N#Cc1c(Br)n(C2OC(CO)C(O)C2O)c2ncnc(N)c12 (stereo not drawn)	-59.0%	38.1*	41.4
COc1cc2c(cc1OC)C1[C@H]3C(=CC[C@H]1OC2O)CCN3C (stereo partly drawn)	21.6%	-37.8	-54.0*
Cc1ccccc1-n1c(C)nc2ccccc2c1=O	-24.6%	67.8*!	11.2
COc1ccc(CN2CCN(Cc3ccccc3F)CC2)cc1	-15.8%	-37.9	-73.1*
COC(=O)C1=C(c2ccc(F)cc2F)C[C@@H]2CC[C@H]1N2C(=O)NCc1ccc2c(c1)OCO2	12.9%	-16.7	-15.2
CCn1ccnc1CN1CCCC(C(=O)c2ccc(OC)cc2OC)C1 (stereo not drawn)	-25.6%	-14.5	21.6
Cc1cccc(-n2c(C)nc3ccccc3c2=O)c1C	-14.1%	-11.1	-18.0
Brc1ccc(-[n+]2c(-c3ccccc3)cc(-c3ccccc3)cc2-c2ccccc2)cc1	-41.6%	-14.6	-12.0
CN(C)C1=NP(N(C)C)(N(C)C)=NC(c2ccccc2)=N1	-11.6%	3.5	22.6
CN1CCN(c2nc(N)c(Br)c(Cl)n2)CC1	14.8%	-1.6	-68.6*
Cc1ccc(CN2C(=O)c3ccccc3Sc3ccc(C(=O)N4CCC5(CC4)OCCO5)cc32)cc1	/	1.8	/
SMILES	Integrin act MD	DRD3 agonist	D3 antag
CCN(CC)CCN=Cc1c(O)n(C2CCCCCC2)c(=O)[nH]c1=O	29.8%	39.3*	-0.2
COc1ccc(CCNCc2cc(OC)cc(OC)c2)cc1	-28.0%	-0.1	3.2
CC(C)N1C(=O)CC2(CC[N+](C)(CCOC(=O)C(O)(c3ccccc3)c3ccccc3)CC2)C1=O (stereo not drawn)	23.7%	5.8	-7.7
COc1ccc(C2=NCC(=O)N(CC(=O)NCc3ccco3)c3sc4c(c32)CCCC4)cc1OC	14.8%	11.9	7.9
CC(CC(C#N)(c1ccccc1)c1ccccc1)N1CCOCC1 (stereo not drawn)	0.4%	-10.9	-8.2
CN1CCN(c2nccc3c2ncn3C)CC1	-1.4%	0.1	-64.0*
C[n+]1c2ccccc2nc2ccc(NCCO)cc21	-13.2%	-22.6	-53.9*
Clc1ccc(OCC#CCN2CCCCCC2)cc1	-0.3%	-3.9	-90.6*
Cn1c(O)c(N=Nc2ccc(S(=O)(=O)N3CCOCC3)cc2)c(=O)n(C)c1=O	-2.5%	-5.3	?
CC(C)(C)c1ccc(O)cc1	/	-18.5	/
CC(C)CCNC(=O)c1c(N)n(Cc2ccc3c(c2)OCO3)c2nc3ccccc3nc12	-30.9%	34.9*	21.6
CN1CCN(c2ncnc3ccc(Br)cc23)CC1	37.7%	-1.3	-29.2
NC(=O)CSP(=O)(c1ccccc1)c1ccccc1	1.2%	-4.5	9.9
CSc1ccc(CN2CCN(C(=O)Cc3ccccc3)CC2)cc1	4.6%	-6.3	0.0
COC(=O)C1=C(c2ccc(F)cc2F)C[C@@H]2CC[C@H]1N2C(=O)NCC1CC1	21.3%	9.4	1.3
O=c1c2ccccc2nc(CNCc2ccco2)n1-c1ccc(F)cc1	6.8%	5.8	-15.9
OCCNc1c2c(nc3ccccc13)CCCC2	1.4%	-1.5	-25.5
COc1ccc(C(=O)C2CCCN(CCc3ccccc3)C2)cc1OC (stereo not drawn)	/	-24.9	-68.1*
COc1ccc(-c2nc3ccccc3c(=O)n2-c2nccs2)cc1	-7.4%	-1.5	4.7
COC(=O)C1=C(c2ccc(F)cc2OCc2ccccc2)C[C@@H]2CC[C@H]1N2C(=O)NC1Cc2ccccc2C1	-18.2%	-10.8	-10.5
CCCNC1=C(C)C(=O)C2=C(C1=O)C(COC(N)=O)[C@]1(OC)C3NC3CN21 (stereo partly drawn)	?	-1.4	-10.5
COc1ccc(CCN)cc1S(N)(=O)=O	/	-21.4	-24.2
COc1ccc(C(=O)C2CCCN(Cc3ccc(F)cc3F)C2)cc1F (stereo not drawn)	-2.5%	-10.9	-29.4
BrCC(Br)(Br)Br	/	23.0	17.6
COc1ccc(OC)c(CC(=O)N(C)C2CCCN(Cc3ccccc3F)C2)c1 (stereo not drawn)	7.6%	-19.4	-10.3
SMILES	Integrin act MD	DRD3 agonist	D3 antag
CCn1c(O)c(C=NCc2cccs2)c(=O)[nH]c1=O	-14.9%	2.1	9.0
Cc1cccc(NP(=O)(Oc2ccccc2)Oc2ccccc2)c1C	0.0%	1.3	27.5
COC(=O)C1=C(c2cc3ccccc3o2)C[C@@H]2CC[C@H]1N2C(=O)NCCCOC(C)C	2.7%	-0.5	7.6
Cc1c(P(=S)(c2ccccc2)c2ccccc2)[n+]2ccccc2n1C	25.9%	-9.8	-10.1
COc1ccc2c(c1O)-c1c(OC)c(OC)cc3c1[C@H](C2)N(C)CC3	/	0.0	0.0
CC1CCCN(CCCNC(=O)c2ccc3c(c2)N(Cc2cccc(Cl)c2)C(=O)c2ccccc2S3=O)C1 (stereo not drawn)	-61.5%	-10.3	-117.2*
